According to ChEMBL document CHEMBL4513146, “CO-ADD screening of Karazin Kharkiv National University (Ukraine) compounds”:
Entries with a potency or affinity are not part of this list.

Key:
Klebsiella pneumoniae = conditions: Concentration 32 ug.mL-1;; ASSAY_TEST Inhibition of Bacterial Growth; detection method Absorption (OD600); MEDIA CAMHB; plate type 384well; NBS; CORNING #3640; time 18 hr
Candida albicans = conditions: Concentration 32 ug.mL-1; ASSAY_TEST Inhibition of Fungal Growth; detection method Absorption (OD530)
Cryptococcus neoformans = conditions: Concentration 32 ug.mL-1; ASSAY_TEST Inhibition of Fungal Growth; detection method Resazurin; Absorption (OD600-OD570); plate type 384well; NBS; CORNING #3640

Row | Compound | Inhibition (Klebsiella pneumoniae) | Inhibition (Candida albicans) | Inhibition (Cryptococcus neoformans)
1 | CCOC(=O)c1ccc(NC(=O)CSc2nnc3c4cc(-c5ccc(OC)cc5)nn4ccn23)cc1 | 14.8% | -1.16% | -22.98%
2 | CCc1nnc2ccc(S(=O)(=O)N(Cc3ccccc3)c3ccccc3)cn12 | 4.93% | 2.38% | -7.97%
3 | O=C(CSc1nnc2c(=O)n(-c3ccc(F)cc3)ccn12)N1CCN(c2ccc(F)cc2)CC1 | -5.39% | -0.55% | -6.2%
4 | Cc1cc(F)ccc1NC(=O)Cn1nc2c(SCc3ccc(Cl)cc3)nccn2c1=O | 8.05% | 13.65% | -20.69%
5 | CCOc1ccc(NC(=O)Cn2nc3c4cc(-c5ccc(Cl)cc5)nn4ccn3c2=O)cc1 | 10.46% | 5.03% | -14.66%
6 | CCCCOc1ccc(-c2cc3c4nnc(SCC(=O)NCc5ccc(OC)cc5)n4ccn3n2)cc1 | 6.37% | 17.75% | -16.44%
7 | Cc1ccc(-c2cc3c4nn(CC(=O)N5CCN(c6ccccc6F)CC5)c(=O)n4ccn3n2)cc1C | 10.7% | 3.33% | -14.81%
8 | CCCN(C)c1nccn2c(=O)n(CC(=O)Nc3ccc(C#N)cc3)nc12 | 16.62% | 0.92% | -9.74%
9 | CCOC(=O)c1cccc(NC(=O)Cn2nc3c4cc(-c5ccc(C)c(C)c5)nn4ccn3c2=O)c1 | -4.81% | 21.87% | -17.02%
10 | Cn1c(=O)c2sccc2n2c(=O)n(CCOc3ccccc3)nc12 | 1.76% | -1.1% | -29.95%
11 | O=C(CCc1nnc2c(N3CCCCC3)nc3ccccc3n12)NCCc1ccc(Cl)cc1 | 17.22% | 2.39% | -25.04%
12 | Cc1ccc(-c2cc3c4nn(CC(=O)Nc5c(C)cccc5C)c(=O)n4ccn3n2)cc1 | 9.73% | -0.52% | -14.67%
13 | COc1ccc(-c2cc3c4nnc(SCC(=O)Nc5ccccc5Cl)n4ccn3n2)cc1 | 1.23% | 2.61% | -26.87%
14 | Cc1ccc(NC(=O)CSc2nnc3ccc(C(=O)Nc4cccc(F)c4)cn23)cc1F | 6.03% | -0.33% | -4.6%
15 | O=C(Cn1nc2c(Oc3ccccc3)nccn2c1=O)Nc1ccc(F)cc1Cl | 3.51% | 0.77% | -10.04%
16 | CC(C)c1nnc2c(=O)n(CC(=O)Nc3cccc(F)c3)c3ccccc3n12 | 24.07% | 3.13% | -19.58%
17 | COc1ccccc1Cn1c(=O)c2sccc2n2c(=O)n(Cc3cccc(C)c3)nc12 | 9.07% | 1.33% | -25.61%
18 | CCc1cccc(NC(=O)Cn2nc3c(SCc4ccc(Cl)cc4)nccn3c2=O)c1 | 7.77% | 22.52% | -20.82%
19 | CC(C)NC(=O)CCn1c(=O)c2cc(Cl)ccc2n2c(=O)n(CC#N)nc12 | 4.55% | 6.33% | -24.01%
20 | O=S(=O)(c1cccn2cnnc12)N(Cc1cccc(Cl)c1)c1ccc(F)cc1 | 7.99% | -0.14% | -8.04%
21 | CCOc1ccc(-n2ccn3c(SCC(=O)Nc4cccc(CC)c4)nnc3c2=O)cc1 | -1.92% | 12.86% | -9.18%
22 | CSc1cccc(NC(=O)Cn2nc3c4c5c(sc4ncn3c2=O)CCCC5)c1 | -0.84% | 7.75% | -24.58%
23 | CC(=O)c1cccc(NC(=O)Cn2c(=O)c3nnc(C(C)C)n3c3ccccc32)c1 | 4.91% | 5.31% | -19.11%
24 | O=C(Cn1nc2c3cc(-c4ccc(Cl)cc4)nn3ccn2c1=O)Nc1ccc2c(c1)OCO2 | 13.7% | -0.02% | -18.97%
25 | CCOc1ccc(NC(=O)Cn2nc3c(N4CCCC(C)C4)nccn3c2=O)cc1 (stereo unspecified) | 13.07% | 0.78% | -15.46%
26 | O=C(CSc1nnc2c(=O)n(-c3ccc(F)c(F)c3)ccn12)c1cccc(Cl)c1 | 12.31% | 1.86% | -8.13%
27 | CN(C(=O)Cn1nc2n(Cc3cccs3)c(=O)c3sccc3n2c1=O)c1ccccc1 | -2.89% | 0.01% | -9.21%
